Source: PubChem BioAssay
Shown are actives, neighbours in structure and some others; about 0.93% of the full set was active somewhere.
CDC25B-CDK2 inh: primary biochemical HTRF screen for blockers of M-phase inducer phosphatase 2 binding to CDK2/cyclin A | P30305+P24941 | HTRF CDC25B-CDK2/CyclinA binding, anti-His/anti-Flag; hits give high values | z-score (test concentration not listed) | 94,000 tested, 0.72% active; in the data active = z-score above about 3.2
TAR Tat displ: TAR RNA-Tat peptide displacers, HIV-1, primary screen, biochemical, FRET, FAM/TAMRA-labeled Tat; HIV-1 TAR RNA, Tat peptide displacement FRET; hits give high values; z-score (no concentration beside the values); 100,000 tested, 0.6% active; active = z-score of 3 or more in at least 2 runs
An asterisk follows results filed as active; nt = no result given.

SMILES	CDC25B-CDK2 inh	TAR Tat displ
CC(C)Cn1c(C2CC(=O)N(c3ccc(F)cc3)C2)nc2ccccc21 (configuration not stated)	-0.54	0.7
CN(C)CCCNc1cc(N2CCN(c3ccc(F)cc3)CC2)c2noc3c2c1C(=O)c1ccccc1-3	7.4*	28*
CC1CC(=O)Nc2cc(S(=O)(=O)Nc3ccc(F)cc3)ccc2S1 (configuration not stated)	nt	0.98
O=C(CN1C(=O)c2cccnc2Sc2ccccc21)Nc1ccc2c(c1)OCCO2	nt	0.53
CC1(C)Cc2c(sc3c2c(=O)n(C2CCCCC2)c(=O)n3CC(N)=O)CO1	-1.3	1.9
Cc1cccc(-c2nc3ccccc3c3nnc(SCC(=O)NC4CC4)n23)c1	nt	0.75
CCS(=O)(=O)N1CCCc2ccc(NS(=O)(=O)c3cc(F)ccc3F)cc21	nt	-0.35
Cc1cc(O)c2c(c1)Cc1cccc(O)c1C2=O	nt	7.7*
Oc1c(CN2CCN(Cc3ccc4cccnc4c3O)CC2)ccc2cccnc12	-4.2	9.4*
NCC1CCC(C(=O)NC(Cc2ccccc2)C(=O)Nc2ccc(CC(=O)O)cc2)CC1 (configuration not stated)	nt	0.22
COc1ccc(-n2c(=O)[nH]c(=O)c3sc(N)nc32)cc1	0.15	7.3*
Cc1ccc2n1CCN(C(=O)Nc1ccccc1Br)C2C(C)C (configuration not stated)	nt	-0.27
Cc1cc(C)n2c(SCc3ccc(Br)cc3)nnc2n1	-1.4	0.81
Cc1c2c(c(C)n1C)C(C(=O)NC1CCC(C)CC1)N(c1ccc(Cl)cc1)C2=O (configuration not stated)	-2.1	2.8
CNC(=O)CCc1nc2sc3c(c2c(=O)[nH]1)CCCCC3	nt	0.79
CCOc1ccc(-n2c(C)nnc2SCc2nc(-c3ccc(OC)cc3)no2)cc1	-0.34	1.9
O=C(O)c1c[nH]c2ccc(S(=O)(=O)N3CCC(O)CC3)cc2c1=O	nt	0.26
Cc1cc(=O)cc(C)n1-c1ccc(C(=O)O)cc1	0.84	-1.7
Cc1cccc(-n2nnc(S(=O)(=O)c3ccccc3)c2C)c1	-1.5	-1.4
Cn1c(=O)n(C/C=C/c2ccccc2)c(=O)c2c1nc1n2CCN1c1ccc(F)cc1	nt	12*
Cc1ccc(NS(=O)(=O)c2ccc3c(c2)NC(=O)C(C)CS3)c(C)c1 (configuration not stated)	nt	0.64
COc1ccc(Nc2nc(N)c3ccccc3n2)cc1	-1.9	0.37
COc1ccc(-c2nc3c(c(=O)[nH]2)Cc2cc(Br)cc(OC)c2O3)cc1O	-1.8	1.7
Cc1cc2c(cc3n2CC(C)(C(=O)NC2CCCCC2)N(C2CCCCC2)C3=O)o1 (configuration not stated)	nt	2.8
NC[C@H](O)c1ccc(O)c(O)c1	5.9*	27*
SMILES	CDC25B-CDK2 inh	TAR Tat displ
COc1cc(C2CC(=O)N3CN(c4ccc(Cl)cc4)CSC3=C2C#N)ccc1O (configuration not stated)	4.2*	25*
CCC(=O)OCc1cc(=O)n2nc(-c3cccs3)sc2n1	nt	19*
O=C1c2ccccc2C(=O)c2c(O)c(O)cc(O)c21	nt	3.5
CC1=C(C(=O)OCC2CCCO2)C(c2ccccc2OCc2ccccc2)C2=C(CCCC2=O)N1 (configuration not stated)	-1.1	2.2
CN1C(C(=O)NCc2ccc(F)cc2)=CC(c2ccc(F)cc2)=NS1(=O)=O	-2.6	1.5
CCOC(=O)c1sc(NC(=O)C(CC)Sc2nnc3c4ccccc4n(CC)c3n2)nc1C (configuration not stated)	-1.8	0.92
Cc1nn(C)c(C)c1S(=O)(=O)N(Cc1cc(CN2CCOCC2)cs1)c1ccc(Cl)cc1	nt	-0.8
Fc1ccccc1-c1ccc(-c2nn3c(-c4ccco4)nnc3s2)o1	-0.12	20*
Cc1cccc(-n2c(SCC(=O)O)nc3sc4c(c3c2=O)CC(C)(C)OC4)c1	-1.4	0.82
Cc1ccc(C(=O)c2cnc3cc4c(cc3c2S(=O)(=O)c2ccccc2)OCO4)cc1	-1.7	-2.2
O=C(CSC1=Nc2ccccc2C2=NC(Cc3c[nH]c4ccccc34)C(=O)N12)NC1CCCCC1 (configuration not stated)	nt	0.74
Cc1cc(=O)n2nc(N3CCCC(C(=O)NC(C)(C)C)C3)sc2n1 (configuration not stated)	-0.16	1.4
O=C(CCS(=O)(=O)c1cc2c(cc1Cl)NC(=O)CO2)Nc1ccc(Br)cc1F	nt	-4.3
CSc1ccc(C2CC(=O)N3CN(Cc4ccccc4)CSC3=C2C#N)cc1 (configuration not stated)	1.5	-2.2
CCc1ccc(C(=O)CC2(O)C(=O)N(C(C)C)c3ccccc32)cc1 (configuration not stated)	16*	-0.46
C=C(C)CC(NC(C)c1ccccc1)c1ccco1 (configuration not stated)	-0.1	-0.33
COc1ccc(CNc2ccc3c(c2)ncn3C)cc1OC	2.3	1.3
COc1ccc(N2CSC3=C(C#N)C(c4ccc(O)c(OC)c4)CC(=O)N3C2)cc1 (configuration not stated)	4*	-1.6
O=C(O[C@@H]1Cc2c(O)cc(O)cc2O[C@@H]1c1cc(=O)c(O)c2c(O)c(O)cc([C@H]3Oc4cc(O)cc(O)c4C[C@H]3O)c2c1)c1cc(O)c(O)c(O)c1	nt	30*
CCCN1CCN(c2cc(NCCOC)c3c4c(onc24)-c2ccccc2C3=O)CC1	-2.1	-0.12
NNC(=O)Cc1csc(-c2cccc(-n3cccc3)c2)n1	17*	nt
COc1ccc(OC)c(-c2nc3ncccn3c2NCc2ccccc2OC)c1	nt	1.1
O=c1c(NC2CCCCC2)c(-c2ccccc2)c1=O	nt	1.1
c1ccc(-c2nnc3c4cnn(-c5ccccc5)c4ncn23)cc1	0.85	-1.1
COc1ccccc1/C=C/C=N/NC(=O)c1cc(C23CC4CC(CC(C4)C2)C3)[nH]n1	-2.9	nt
SMILES	CDC25B-CDK2 inh	TAR Tat displ
Cc1ccc(C2CC(=O)N3CN(C(C)c4ccccc4)CSC3=C2C#N)cc1 (configuration not stated)	5*	1.2
CCn1cnc2cc(NCc3nc4ccccc4n3Cc3ccccc3)ccc21	13*	1.9
Cc1cc2nc(NC3=NCN(Cc4ccco4)CN3)nc(C)c2cc1C	14*	0.07
COc1ccccc1-n1cnc2cc(Nc3nnc(C)c4ccccc34)ccc21	-3.1	2.1
O=C(NCc1ccccc1)Nc1ccc2snnc2c1	11*	1.1
COc1cc(OC)c2nc(C)c3c(c2c1)CN(C(=O)Nc1cccc(C(F)(F)F)c1)C3	15*	nt
O=C(CCc1nc2sc3c(c2c(=O)[nH]1)CCCCC3)N1CCC(Cc2ccccc2)CC1	nt	4.3*
Cc1c2c(=O)n(-c3nc4ccccc4s3)[nH]c2cc(=O)n1Cc1ccc(C(=O)O)cc1	13	24*
CCOc1ccc(NS(=O)(=O)c2cn(C)c(C)n2)cc1	nt	0.73
Cc1ccccc1C(=O)Nc1nc(SCc2ccc(Cl)cc2)n[nH]1	-1.7	nt
O=C(NN1C2CSC1CS2)c1ccco1	0.41	nt
Cc1ccc(CNC(=O)Cn2nc(C)n3c(cc4occc43)c2=O)cc1	0.57	2.1
O=C1CCCc2cc(S(=O)(=O)Nc3cccc4c3CCCC4)ccc2N1	nt	0.61
CCCCN(CC)S(=O)(=O)c1cc2c(cc1C)NC(=O)CO2	nt	1.8
Cc1ccc(-n2ccnc(SCc3ccc(Cl)cc3)c2=O)cc1C	nt	0.97
Fc1ccccc1-n1ncc2c1ncn1nc(-c3ccccc3)nc21	-1.7	1.9
CCn1c(SCC(C)O)nc2ccccc21 (configuration not stated)	-0.78	0.87
CN1C(=O)CSc2ccc(NC(=O)NCc3ccc(F)cc3)cc21	1.9	-0.54
N#Cc1nc(/C=C/c2ccc(F)cc2)oc1N1CCNCC1	0.11	-0.72
CN1CCN(CCn2cnc3c2c(=O)n(C)c(=O)n3C)CC1	-2.6	nt
COc1ccc(NC(=O)Nc2nnc(COc3ccccc3F)s2)cc1	4.7*	1.2
O=C(c1[nH]nc2c1COc1ccccc1-2)N1CCN(c2ccc(F)cc2)CC1	nt	-0.27
N.N.N.N.N.N.N.N.N.N.N.N.N.N.O.O.[Cl-].[Cl-].[Cl-].[Cl-].[Cl-].[Cl-].[Ru+4].[Ru+5].[Ru+5]	4.2*	nt
